# According to PubChem BioAssay (EPA / NIEHS):
# Records with an inconclusive call do not appear. The source made the active and inactive calls. Rule for the calls: active = hit-call score of the fitted dose curve at least 0.9, where 1 is the maximum; inconclusive = response in the unintended direction; inactive = score below 0.9.
# Test: CLD_ACTIN_24hr: CellzDirect (CLD) Gene Expression Assay for Baseline Control (Actin) at 24 hours (AID 2283670)
# Outline: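 This 24 h qNPA (S1 nuclease protection, chemiluminescence) actin transcript readout in cultured human liver primary cells serves as baseline control. Signal is fitted upward relative to 0.2% DMSO; chemicals tested at multiple concentrations across two donor preparations.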
row,Compound,outcome
1,COC(=O)c1ccccc1S(=O)(=O)NC(=O)N(C)c1nc(C)nc(OC)n1,inactive
2,O=C1c2ccccc2C(=O)N1SC(Cl)(Cl)Cl,inactive
3,CNC(=O)Oc1ccccc1OC(C)C,inactive
4,CN1CSC(=S)N(C)C1,inactive
5,COP(=O)(OC)OC=C(Cl)Cl,inactive
6,COc1cc(OC)nc(NC(=O)NS(=O)(=O)c2cc(NC=O)ccc2C(=O)N(C)C)n1,inactive
7,O=C(O)CCCOc1ccc(Cl)cc1Cl,inactive
8,O=[N+]([O-])/N=C1\NCCN1Cc1ccc(Cl)nc1,inactive
9,Oc1ccc(Cl)cc1Cc1ccccc1,inactive
10,CC(C)N(C(=O)COc1nnc(C(F)(F)F)s1)c1ccc(F)cc1,inactive
11,CC1(c2ccc(Oc3ccccc3)cc2)OC(=O)N(Nc2ccccc2)C1=O (centres undefined),inactive
12,N#CN,inactive
13,O=C(O)COc1ccc(Cl)cc1Cl,inactive
14,CNC(=O)Oc1cccc(N=CN(C)C)c1,inactive
